CSC inhib: cancer stem cell viability inhibitors, primary screen, luminescence; cancer stem cell-like cells viability; inhibition, % at 7.5 µM; 300,000 compounds, 1.1% hits; AID 2717, 2010; in the data active = inhibition above about 75%; inconclusive = no clear call, values can overlap the other calls; tested in HMLE shEcad cells
SKKanGAS inh: S. pyogenes SKKanGAS growth inhibitors in kanamycin, primary screen, streptokinase expression inhibitor project, SKKanGAS strain, BacTiter-Glo luminescence; 6 h; inhibition, % at 7.5 µM; AID 1662, 2009; 300,000 compounds, 1.3% hits;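 active = mean replicate score, as percent of positive control median, at least 50; inconclusive = mean below 50 but one replicate at or above 50; inactive = mean and every replicate below 50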;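 note: strain carries kanamycin resistance gene driven by streptokinase promoter and grows in 40 µg/ml kanamycin; loss of luminescence reflects streptokinase promoter inhibition or plain growth inhibition; 0% = median of DMSO wells and 100% = positive control at its reference dose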
NR3A LBD binder: binders of NR3A ligand-binding domain, primary screen, biophysical, differential scanning fluorimetry, uHTS | Glutamate receptor ionotropic, NMDA 3A (GRIN3A) ligand-binding domain | NR3A LBD differential scanning fluorimetry, Tm shift; 0% = protein alone, 100% = glycine-bound protein | Tm shift relative to glycine control, % at 25 µM | 340,000 compounds, 2.5% hits | AID 1259313, 2017;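 active = melting temperature shift of at least 10% of the positive control shift, at one fixed dose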
Mdm2 MdmX PPI: inhibitors of human Mdm2-MdmX association, primary screen, cell-based, luminescence, split luciferase, SaOS-2, uHTS | Protein Mdm4 (Homo sapiens) + E3 ubiquitin-protein ligase Mdm2 (Homo sapiens), … | SaOS-2 split-luciferase Mdm2/MdmX complementation | inhibition, % at 8 µM | 330,000 compounds, 3% hits;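 active = inhibition of at least 50% at 8 µM in the primary screen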
Target sequence (O15151 whole entry, looked up): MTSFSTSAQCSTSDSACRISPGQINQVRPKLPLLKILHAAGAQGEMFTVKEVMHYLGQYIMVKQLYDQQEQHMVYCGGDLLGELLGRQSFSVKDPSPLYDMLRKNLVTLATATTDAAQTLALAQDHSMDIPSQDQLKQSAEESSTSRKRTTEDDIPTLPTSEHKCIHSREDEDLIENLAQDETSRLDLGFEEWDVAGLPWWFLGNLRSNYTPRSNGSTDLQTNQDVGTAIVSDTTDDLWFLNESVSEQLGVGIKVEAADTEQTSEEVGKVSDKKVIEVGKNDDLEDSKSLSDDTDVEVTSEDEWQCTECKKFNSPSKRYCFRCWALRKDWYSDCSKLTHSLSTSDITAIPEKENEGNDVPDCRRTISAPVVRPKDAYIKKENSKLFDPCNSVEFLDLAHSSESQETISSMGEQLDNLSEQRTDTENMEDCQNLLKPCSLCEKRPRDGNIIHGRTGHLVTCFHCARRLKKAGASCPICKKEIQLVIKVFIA
Target sequence (Q00987 whole entry, looked up): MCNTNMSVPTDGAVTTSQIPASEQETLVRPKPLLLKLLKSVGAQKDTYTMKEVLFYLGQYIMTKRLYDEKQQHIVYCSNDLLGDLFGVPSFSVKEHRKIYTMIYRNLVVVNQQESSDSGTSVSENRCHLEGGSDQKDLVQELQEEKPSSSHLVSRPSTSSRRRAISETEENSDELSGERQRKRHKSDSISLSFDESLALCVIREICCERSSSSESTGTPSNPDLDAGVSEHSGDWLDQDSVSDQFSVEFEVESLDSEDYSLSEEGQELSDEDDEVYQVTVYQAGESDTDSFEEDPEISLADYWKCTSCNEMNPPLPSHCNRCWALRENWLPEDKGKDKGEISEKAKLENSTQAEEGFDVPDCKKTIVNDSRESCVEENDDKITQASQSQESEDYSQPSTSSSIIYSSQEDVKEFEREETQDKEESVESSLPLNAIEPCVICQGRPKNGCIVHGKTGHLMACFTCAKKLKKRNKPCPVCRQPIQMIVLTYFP
MPTP block: mitochondrial permeability transition pore inhibitors, primary screen, biochemical, isolated mouse mitochondria, absorbance | Ca2+ swelling absorbance, 30 min | inhibition, % at 10 µM | 360,000 compounds, 1.4% hits | AID 602449, 2012;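 active = inhibition of 50% or more, scaled per plate between neutral and stimulator controls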;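 note: 0% = DMSO wells given calcium and 100% = 1 mM EGTA wells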
Beta apoptosis: inhibitors of cytokine-induced beta cell apoptosis, primary screen, luminescence; INS-1E cytokine-induced death, ATP luminescence, 48 h; percent of positive-control rescue, neutral wells zero; protection from apoptosis, % (no concentration beside the values); 300,000 compounds, 0.8% hits; AID 435005, 2010;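 active = Every replicate reaches about 75%, or at least half do and their mean reaches it too, limit read from the data; inconclusive = At least half of replicates reach the limit but their mean does not; inactive = Under half of replicates reach the limit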;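 note: 0% = cytokine-treated negative control wells and 100% = positive control rescue; higher means more ATP so stronger rescue from cytokine killing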
Mdm2-MdmX conf: Mdm2-MdmX complex disruptors, retested hits, confirmation, luminescence, single concentration. shares compounds with Mdm2 MdmX PPI. Mdm2-MdmX binding, luminescent assay. inhibition, % at 8 µM. 10,000 compounds, 55% hits. AID 489028, 2010; in the data active = inhibition above about 40%
Full FLuc ctr: full-length luciferase signal inhibition, confirmation, counter-screen for Mdm2/MdmX interaction inhibitor project, cell-based, single concentration, SaOS-2; shares compounds with Mdm2 MdmX PPI; SaOS-2 full-length luciferase counterscreen, luminescence; inhibition, % at 8 µM; 6,200 compounds, 77% hits; AID 504607, 2011;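 active = mean inhibition at 8 µM reaching about 37%, which flags the compound as non-specific, limit read from the data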;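 note: p53-null SaOS-2 cells with luciferase driven by a doxycycline-inducible promoter; compound on cells about two nights before reading with doxycycline added after day one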
The depositor's hits bear a star; ? = inconclusive; . = not tested or not shown. Only some compounds are listed: those with a hit (about 6.9% of all), similar ones and a draw of the others.

SMILES	CSC inhib	SKKanGAS inh	NR3A LBD binder	Mdm2 MdmX PPI	MPTP block	Beta apoptosis	Mdm2-MdmX conf	Full FLuc ctr
CN(C)CCCNc1nc2sc3c(c2c(=O)n1CCc1ccccc1)CCCCC3	9.9	3.0	2.8	69.7*	-3.4	-23.6	28.9	.
CSc1ccccc1OCc1cc(C(=O)NCCC2=CCCCC2)no1	1.6	-0.4	-3.9	51.9*	1.2	-7.3	7.9	.
C/C=C1\COC(C(=O)NCc2ccccc2)(C(F)(F)F)C=C1C=C(C)C (centres undefined)	.	9.8	0.5	14.3	0.0	-9.6	.	.
CC(=O)Nc1ccc(Nc2cc(C)nc3c(-c4ccc(Cl)cc4)cnn23)cc1	.	28.8	29.9*	81.1*	0.8	6.6	86.9*	155.9*
C=CS(=O)(=O)N(Cc1ccc(Cl)c(Cl)c1)C[C@@H](O)CO	.	.	-3.8	81.0*	-1.4	.	83.6*	55.0*
CCN(CC)CCCNC(=O)C1CCN(c2ncnc3c2sc2cccc(F)c23)CC1	5.0	-2.1	1.1	21.3	0.6	6.0	.	.
CC(=O)Nc1ccc(S(=O)(=O)N2CCN(S(=O)(=O)c3ccc(NC(C)=O)cc3)CC2)cc1	-17.6	19.6	-1.0	31.1	-1.2	-3.8	.	.
O=C(CCl)N(CCc1ccccc1)CCc1ccccc1	.	18.8	2.7	90.6*	-0.9	3.3	8.3	.
CCN1CCN(c2cc(C)c3cc(NC(=O)c4ccc(C)c(C)c4)ccc3n2)CC1	29.8	2.0	-2.7	67.2*	-0.1	3.3	15.6	.
COc1ccc(-c2csc3nc(-c4ccccc4OC)oc(=O)c23)cc1	63.9	.	-1.3	59.4*	2.3	9.1	24.0	.
COc1cc(OC)cc(C(=O)NNC(=O)CCC2CCCC2)c1	-0.6	.	1.0	12.1	0.3	-4.3	.	.
CCN(CC)CCNC(=O)c1ccc(NC(=O)c2cccc(S(=O)(=O)N3c4ccccc4CC3C)c2)cc1 (centres undefined)	21.8	-0.1	0.3	79.6*	-0.2	-5.1	26.9	.
CC1CCC2(CC1)NC(=O)N(NC(=O)c1cccc(N(C)C)c1)C2=O (centres undefined)	-2.3	.	-0.8	15.9	0.0	-6.7	.	.
Cn1cc(-c2cccc(C(F)(F)F)c2)cc(C#N)c1=O	-13.3	-5.8	0.5	22.0	1.7	-2.1	.	.
CCOC(=O)[C@]12CCCC=C1N(CCC1=CCCCC1)C(=O)[C@H](CC(=O)NCc1cccc(C(F)(F)F)c1)C2	.	.	.	.	-2.6	.	.	.
CC1(C)Cc2c(sc(NC(=O)C(=O)N3CCCC3)c2C#N)CO1	-6.0	-0.4	-0.7	26.0	-2.3	1.8	.	.
CCOC(=O)/C=c1\s/c(=C\c2ccccc2C)c(=O)n1CC(=O)NCc1ccc2c(c1)OCO2	44.7	9.0	0.8	92.1*	1.0	9.5	67.5*	44.1*
COc1ccc(C(CCNCc2ccc(OC(C)C)cc2)C(C)C)cc1 (centres undefined)	35.0	-1.9	4.7	84.6*	39.9	57.0	38.9	71.1*
CCC(C(=O)NC(C)(C)C)n1c(C(c2ccccc2)c2ccccc2)nc2ccccc21 (centres undefined)	.	.	.	.	0.9	.	.	.
N#CCCn1nc(-c2ccccc2)cc1Nc1ccccc1NC(=O)C(F)(F)F	0.7	1.6	3.4	3.7	9.3	-2.5	.	.
CCCCN1C[C@H](CO)Oc2cccc(F)c2S1(=O)=O	.	.	-2.4	.	1.6	.	.	.
Cc1ccc(Oc2ccc(Cl)cc2N)cc1	3.0	-15.2	-2.0	-38.2	1.1	-4.1	.	.
CCCCCCCC[n+]1cccc2c3ccccc3ccc21	31.8	17.3	0.2	86.4*	43.0	107.6*	83.8*	23.3
CCCN1C/C(=C/c2ccc3c(c2)OCO3)C(=O)/C(=C/c2ccc3c(c2)OCO3)C1	87.4*	0.5	-2.0	98.7*	-0.5	-3.2	36.1	68.5*
COc1ccc(C(=O)NNC(=O)c2ccc3ccccc3n2)cc1	49.4	.	-2.7	62.5*	-0.8	59.2	52.6*	52.6*
SMILES	CSC inhib	SKKanGAS inh	NR3A LBD binder	Mdm2 MdmX PPI	MPTP block	Beta apoptosis	Mdm2-MdmX conf	Full FLuc ctr
O=C(Nc1nc(COc2ccccc2)cs1)C1CCC1	0.1	5.1	1.9	-72.1	-1.1	16.3	.	.
CN1CCN2c3ccccc3Cc3ccccc3C2C1 (centres undefined)	-7.4	-2.5	-0.9	4.6	29.7	-8.5	.	.
CCN(CC)S(=O)(=O)c1cc(OC)ccc1N=Nc1ccc(O)c2ncccc12	93.6*	67.8*	-6.7	74.1*	13.1	94.4*	73.4*	35.8
CCOC(=O)c1csc(NC(=O)CCS(=O)(=O)c2ccc(Cl)cc2)n1	.	.	.	.	2.2	.	.	.
CCc1ccc(/C=C2\SC(=S)N(CCCC(=O)Nc3ccccn3)C2=O)cc1	6.2	4.8	0.4	85.1*	-3.5	-6.5	72.8*	52.7*
COc1cc(Nc2c3c(nc4ccccc24)CCC3)cc(OC)c1OC	57.8	4.9	-0.1	87.6*	-1.1	9.2	74.3*	63.5*
O=C(O)c1cc(S(=O)(=O)O)cc(Nc2c3ccccc3nc3ccccc23)c1O	-7.6	-3.2	3.1	4.4	1.3	-10.0	.	.
O=C1N[C@@H](Cc2c[nH]c3ccccc23)COC(=O)[C@@H](Cc2ccc(F)cc2)CC/C=C/C[C@@H]1CC(=O)N(CCO)Cc1ccccc1	.	.	-0.5	59.2*	-3.6	.	32.2	.
CCN1C(=NCc2cc(OC)c(OC)c(OC)c2)N[C@@H](c2ccccc2)C(C(=O)OC)=C1C	-7.9	.	1.5	20.1	0.6	-6.2	.	.
O=C1CC(c2cccnc2)c2cc3c(cc2N1)OCCO3 (centres undefined)	-2.3	-3.6	-1.0	0.9	1.7	1.8	.	.
CCCc1cc(=O)oc2cc(C)cc(OCC(=O)NCCCN3CCOCC3)c12	-25.7	2.7	2.7	-33.2	0.0	-1.2	.	.
